{"source": "the supplement of paper PMC10849652", "note": "About 8,800 targets were measured; listed, in parts, are those with a hit and a random draw of the rest. About 0.5% of all pairs of compound and target were hits.", "data": [{"compound": "CN1CCN(CCOc2cc(OC3CCOCC3)c3c(Nc4c(Cl)ccc5c4OCO5)ncnc3c2)CC1 [saracatinib]", "experiment": "log2 fold change, soluble protein after heating vs DMSO (PISA); higher = thermal stabilisation; K562 lysate, 10 uM; active = over 0.2 and 3.5 SD of the protein, either way, in both replicates (recomputed)", "in_short": "(§1)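 The values are log-two fold changes in thermal stability compared with solvent controls and come from duplicates. They were obtained by TMTpro 16plex LC-MS/MS, with channel sums equalised, on the supernatant after 21,000xg for 90 min. That supernatant came from crude K562 extract at 1 mg/mL protein treated with 10 μM compound for 30 min, heated for 3 min across 48°C-58°C, pooled and brought to 0.5% NP-40 at 4°C.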", "values": [{"target": "MRPS12 (UniProt O15235)", "log2 fold change": "0.016 (inactive)"}, {"target": "NOSIP (UniProt Q9Y314)", "log2 fold change": "0.008 (inactive)"}, {"target": "N6AMT1 (UniProt Q9Y5N5)", "log2 fold change": "0.019 (inactive)"}, {"target": "NEBL isoform 2 (UniProt O76041)", "sequence (O76041 whole entry, looked up)": "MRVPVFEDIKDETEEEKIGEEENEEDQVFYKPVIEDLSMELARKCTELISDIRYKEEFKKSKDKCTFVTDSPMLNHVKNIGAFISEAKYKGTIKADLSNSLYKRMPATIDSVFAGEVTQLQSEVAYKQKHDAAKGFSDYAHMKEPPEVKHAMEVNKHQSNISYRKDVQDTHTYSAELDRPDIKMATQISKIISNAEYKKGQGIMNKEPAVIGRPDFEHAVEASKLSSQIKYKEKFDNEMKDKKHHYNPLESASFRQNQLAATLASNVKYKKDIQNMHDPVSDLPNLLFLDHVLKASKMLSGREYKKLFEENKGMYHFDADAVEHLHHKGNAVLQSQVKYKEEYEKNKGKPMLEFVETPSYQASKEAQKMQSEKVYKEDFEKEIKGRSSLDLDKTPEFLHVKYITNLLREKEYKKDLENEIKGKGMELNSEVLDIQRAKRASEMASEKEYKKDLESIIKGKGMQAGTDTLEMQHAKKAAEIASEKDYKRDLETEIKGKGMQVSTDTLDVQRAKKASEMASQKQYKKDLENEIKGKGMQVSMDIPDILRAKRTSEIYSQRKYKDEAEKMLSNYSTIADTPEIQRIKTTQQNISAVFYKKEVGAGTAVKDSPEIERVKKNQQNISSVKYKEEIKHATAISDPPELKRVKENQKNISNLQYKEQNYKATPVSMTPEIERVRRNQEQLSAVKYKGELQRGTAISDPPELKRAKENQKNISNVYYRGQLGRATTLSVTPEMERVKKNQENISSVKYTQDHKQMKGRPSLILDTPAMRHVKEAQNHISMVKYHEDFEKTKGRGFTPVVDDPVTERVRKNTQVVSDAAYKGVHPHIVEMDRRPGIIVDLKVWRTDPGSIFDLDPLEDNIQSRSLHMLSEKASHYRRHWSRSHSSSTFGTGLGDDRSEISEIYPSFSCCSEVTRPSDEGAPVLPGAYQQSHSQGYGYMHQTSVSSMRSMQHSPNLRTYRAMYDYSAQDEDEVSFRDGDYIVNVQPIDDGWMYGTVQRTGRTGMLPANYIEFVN", "log2 fold change": "0.023 (inactive)"}, {"target": "NAT1 (UniProt P18440)", "log2 fold change": "-0.001 (inactive)"}, {"target": "NUMBL (UniProt Q9Y6R0)", "log2 fold change": "0.052 (inactive)"}, {"target": "NDUFAF5 (UniProt Q5TEU4)", "log2 fold change": "0.179 (inactive)"}, {"target": "ORC3 isoform 2 (UniProt Q9UBD5)", "log2 fold change": "-0.001 (inactive)"}, {"target": "PAK1 (UniProt Q13153)", "sequence (Q13153 whole entry, looked up)": "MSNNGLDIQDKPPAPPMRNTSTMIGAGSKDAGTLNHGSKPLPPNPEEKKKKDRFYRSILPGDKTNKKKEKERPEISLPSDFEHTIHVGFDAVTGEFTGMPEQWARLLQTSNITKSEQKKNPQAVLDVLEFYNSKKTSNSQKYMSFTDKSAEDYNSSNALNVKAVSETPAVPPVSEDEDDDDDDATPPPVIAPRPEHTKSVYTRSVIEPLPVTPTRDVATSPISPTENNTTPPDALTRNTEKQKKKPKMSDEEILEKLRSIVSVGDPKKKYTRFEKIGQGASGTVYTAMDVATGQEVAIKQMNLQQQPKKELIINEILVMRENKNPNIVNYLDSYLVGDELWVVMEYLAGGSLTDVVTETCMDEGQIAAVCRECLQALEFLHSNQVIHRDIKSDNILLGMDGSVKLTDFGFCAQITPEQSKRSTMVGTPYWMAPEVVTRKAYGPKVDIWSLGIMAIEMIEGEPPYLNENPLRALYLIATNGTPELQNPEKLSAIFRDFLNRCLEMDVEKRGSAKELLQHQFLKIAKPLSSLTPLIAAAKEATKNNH", "log2 fold change": "0 (inactive)"}, {"target": "OLA1 (UniProt Q9NTK5)", "log2 fold change": "-0.003 (inactive)"}, {"target": "OARD1 (UniProt Q9Y530)", "sequence (Q9Y530 whole entry, looked up)": "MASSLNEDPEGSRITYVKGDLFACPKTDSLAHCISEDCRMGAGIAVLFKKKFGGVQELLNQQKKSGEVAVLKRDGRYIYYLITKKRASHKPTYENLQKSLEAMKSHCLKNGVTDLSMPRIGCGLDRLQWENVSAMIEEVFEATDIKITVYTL", "log2 fold change": "0.006 (inactive)"}, {"target": "NIPBL (UniProt Q6KC79)", "sequence (Q6KC79 whole entry, looked up)": "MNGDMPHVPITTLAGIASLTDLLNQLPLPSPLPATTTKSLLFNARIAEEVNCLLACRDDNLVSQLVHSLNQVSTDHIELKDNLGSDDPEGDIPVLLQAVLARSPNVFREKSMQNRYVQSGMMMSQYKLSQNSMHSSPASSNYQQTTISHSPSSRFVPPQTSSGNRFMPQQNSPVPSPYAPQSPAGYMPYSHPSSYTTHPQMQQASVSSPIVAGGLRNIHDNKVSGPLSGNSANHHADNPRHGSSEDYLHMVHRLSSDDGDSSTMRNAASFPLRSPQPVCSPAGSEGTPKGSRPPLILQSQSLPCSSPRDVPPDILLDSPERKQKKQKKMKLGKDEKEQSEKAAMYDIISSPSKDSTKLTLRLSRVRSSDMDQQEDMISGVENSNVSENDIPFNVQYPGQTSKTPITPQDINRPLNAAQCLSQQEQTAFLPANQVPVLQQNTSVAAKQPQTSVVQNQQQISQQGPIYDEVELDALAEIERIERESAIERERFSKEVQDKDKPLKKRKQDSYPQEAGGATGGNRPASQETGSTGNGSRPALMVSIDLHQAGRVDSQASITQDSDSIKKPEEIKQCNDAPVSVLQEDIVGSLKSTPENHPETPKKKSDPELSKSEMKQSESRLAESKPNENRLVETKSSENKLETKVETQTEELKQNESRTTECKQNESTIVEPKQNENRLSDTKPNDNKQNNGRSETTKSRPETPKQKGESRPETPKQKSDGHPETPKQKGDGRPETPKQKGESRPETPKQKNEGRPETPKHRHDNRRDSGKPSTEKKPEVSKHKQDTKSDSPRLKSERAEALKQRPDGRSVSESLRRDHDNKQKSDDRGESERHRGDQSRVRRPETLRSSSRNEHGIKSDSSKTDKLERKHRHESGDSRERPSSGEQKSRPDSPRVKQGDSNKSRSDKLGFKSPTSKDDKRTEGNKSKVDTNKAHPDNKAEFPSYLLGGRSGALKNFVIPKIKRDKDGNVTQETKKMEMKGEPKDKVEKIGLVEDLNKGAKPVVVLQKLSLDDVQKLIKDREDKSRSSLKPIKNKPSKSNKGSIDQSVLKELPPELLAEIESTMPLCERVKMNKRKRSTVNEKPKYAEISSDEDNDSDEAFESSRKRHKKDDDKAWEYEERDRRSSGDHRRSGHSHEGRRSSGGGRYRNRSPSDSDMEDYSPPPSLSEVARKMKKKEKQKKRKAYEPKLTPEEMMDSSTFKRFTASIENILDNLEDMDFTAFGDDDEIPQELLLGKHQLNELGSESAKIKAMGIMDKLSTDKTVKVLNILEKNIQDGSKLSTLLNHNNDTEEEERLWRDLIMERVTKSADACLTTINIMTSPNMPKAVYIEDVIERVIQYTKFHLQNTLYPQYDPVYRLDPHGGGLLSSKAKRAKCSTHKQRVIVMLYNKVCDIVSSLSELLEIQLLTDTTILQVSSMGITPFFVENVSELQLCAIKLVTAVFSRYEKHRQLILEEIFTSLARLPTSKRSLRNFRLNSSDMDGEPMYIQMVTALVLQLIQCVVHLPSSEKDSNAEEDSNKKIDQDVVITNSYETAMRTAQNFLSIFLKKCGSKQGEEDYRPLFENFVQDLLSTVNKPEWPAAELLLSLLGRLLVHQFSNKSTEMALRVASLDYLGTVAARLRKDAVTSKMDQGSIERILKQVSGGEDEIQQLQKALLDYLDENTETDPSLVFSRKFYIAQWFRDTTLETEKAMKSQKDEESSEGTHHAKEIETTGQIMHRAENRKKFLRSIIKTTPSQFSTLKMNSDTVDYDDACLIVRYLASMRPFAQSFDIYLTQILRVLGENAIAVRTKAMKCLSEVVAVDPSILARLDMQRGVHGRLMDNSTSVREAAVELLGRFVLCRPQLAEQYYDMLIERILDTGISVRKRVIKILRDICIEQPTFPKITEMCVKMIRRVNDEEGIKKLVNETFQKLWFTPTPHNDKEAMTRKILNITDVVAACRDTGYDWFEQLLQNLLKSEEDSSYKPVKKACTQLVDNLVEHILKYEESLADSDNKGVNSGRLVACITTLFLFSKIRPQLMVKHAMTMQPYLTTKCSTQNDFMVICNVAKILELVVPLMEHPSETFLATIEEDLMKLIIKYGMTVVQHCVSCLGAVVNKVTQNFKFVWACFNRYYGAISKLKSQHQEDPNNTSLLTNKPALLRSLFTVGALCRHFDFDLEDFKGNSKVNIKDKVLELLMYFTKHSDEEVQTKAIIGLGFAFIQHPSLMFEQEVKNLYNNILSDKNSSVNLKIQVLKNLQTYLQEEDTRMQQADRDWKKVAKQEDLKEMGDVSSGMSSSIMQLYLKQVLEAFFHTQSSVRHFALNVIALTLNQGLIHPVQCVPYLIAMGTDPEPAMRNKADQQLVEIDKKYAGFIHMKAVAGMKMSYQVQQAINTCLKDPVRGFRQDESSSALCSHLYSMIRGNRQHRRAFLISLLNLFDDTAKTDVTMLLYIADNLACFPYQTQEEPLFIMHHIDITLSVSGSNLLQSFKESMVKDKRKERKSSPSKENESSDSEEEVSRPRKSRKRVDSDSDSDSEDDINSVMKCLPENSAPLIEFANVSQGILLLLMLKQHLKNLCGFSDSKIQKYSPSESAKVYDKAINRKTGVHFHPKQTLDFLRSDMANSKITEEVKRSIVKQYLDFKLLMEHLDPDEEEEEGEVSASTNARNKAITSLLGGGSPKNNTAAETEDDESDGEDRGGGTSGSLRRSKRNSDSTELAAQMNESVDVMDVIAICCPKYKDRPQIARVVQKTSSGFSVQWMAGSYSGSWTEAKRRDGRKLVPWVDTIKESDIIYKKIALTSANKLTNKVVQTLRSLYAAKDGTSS", "log2 fold change": "-0.001 (inactive)"}, {"target": "MTA1 (UniProt Q13330)", "log2 fold change": "0.018 (inactive)"}, {"target": "MYH11 isoform 2 (UniProt P35749)", "log2 fold change": "0.029 (inactive)"}, {"target": "PANK2 (UniProt Q9BZ23)", "sequence (Q9BZ23 whole entry, looked up)": "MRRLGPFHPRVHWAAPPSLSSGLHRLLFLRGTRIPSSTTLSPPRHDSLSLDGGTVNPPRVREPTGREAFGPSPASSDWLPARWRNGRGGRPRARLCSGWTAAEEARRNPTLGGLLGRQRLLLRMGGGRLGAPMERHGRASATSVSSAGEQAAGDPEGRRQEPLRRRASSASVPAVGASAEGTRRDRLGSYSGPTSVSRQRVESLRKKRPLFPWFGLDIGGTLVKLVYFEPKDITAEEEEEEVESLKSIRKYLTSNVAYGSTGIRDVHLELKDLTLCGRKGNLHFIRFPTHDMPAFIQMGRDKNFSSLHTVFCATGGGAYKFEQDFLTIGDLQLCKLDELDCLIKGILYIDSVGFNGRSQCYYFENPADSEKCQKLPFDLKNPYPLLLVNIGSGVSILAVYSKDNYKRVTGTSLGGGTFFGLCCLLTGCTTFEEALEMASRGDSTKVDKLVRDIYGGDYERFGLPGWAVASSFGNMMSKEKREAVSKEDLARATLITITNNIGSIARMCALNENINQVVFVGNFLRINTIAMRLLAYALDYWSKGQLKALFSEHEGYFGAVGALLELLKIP", "log2 fold change": "0.068 (inactive)"}, {"target": "NPTN (UniProt Q9Y639)", "log2 fold change": "0.02 (inactive)"}, {"target": "NEBL (UniProt O76041)", "log2 fold change": "-0.035 (inactive)"}, {"target": "NT5DC2 isoform 2 (UniProt Q9H857)", "log2 fold change": "-0.017 (inactive)"}, {"target": "NFATC1 (UniProt O95644)", "log2 fold change": "0.042 (inactive)"}, {"target": "NUP93 (UniProt Q8N1F7)", "log2 fold change": "0.013 (inactive)"}, {"target": "MTCH2 (UniProt Q9Y6C9)", "log2 fold change": "-0.011 (inactive)"}, {"target": "MTA2 (UniProt O94776)", "log2 fold change": "0.015 (inactive)"}, {"target": "NONO (UniProt Q15233)", "log2 fold change": "0.004 (inactive)"}, {"target": "NCAPG2 (UniProt Q86XI2)", "log2 fold change": "0.027 (inactive)"}, {"target": "NF1 (UniProt P21359)", "log2 fold change": "0.001 (inactive)"}, {"target": "NIPSNAP3A (UniProt Q9UFN0)", "log2 fold change": "-0.002 (inactive)"}, {"target": "PAN2 isoform 2 (UniProt Q504Q3)", "log2 fold change": "-0.021 (inactive)"}, {"target": "NUP205 (UniProt Q92621)", "log2 fold change": "0.043 (inactive)"}, {"target": "NBN (UniProt O60934)", "log2 fold change": "0.025 (inactive)"}, {"target": "NCAPD2 (UniProt Q15021)", "log2 fold change": "0.006 (inactive)"}, {"target": "NEK9 (UniProt Q8TD19)", "log2 fold change": "0.035 (inactive)"}, {"target": "NMRAL1 (UniProt Q9HBL8)", "log2 fold change": "0.011 (inactive)"}, {"target": "OSBP2 (UniProt Q969R2)", "log2 fold change": "0.068 (inactive)"}, {"target": "NLRP2 (UniProt Q9NX02)", "log2 fold change": "-0.012 (inactive)"}, {"target": "NUF2 (UniProt Q9BZD4)", "log2 fold change": "0.032 (inactive)"}, {"target": "NR3C1 isoform 3 (UniProt P04150)", "log2 fold change": "0.072 (inactive)"}]}, {"compound": "CN1CCN(c2nc(C3=C(c4c[nH]c5ccccc45)C(=O)NC3=O)c3ccccc3n2)CC1 [sotrastaurin]", "experiment": "log2 fold change, soluble protein after heating vs DMSO (PISA); higher = thermal stabilisation; K562 lysate, 10 uM; active = over 0.2 and 3.5 SD of the protein, either way, in both replicates (recomputed)", "in_short": "as §1", "values": [{"target": "MRPS12 (UniProt O15235)", "log2 fold change": "0.028 (inactive)"}, {"target": "NOSIP (UniProt Q9Y314)", "log2 fold change": "-0.014 (inactive)"}, {"target": "N6AMT1 (UniProt Q9Y5N5)", "log2 fold change": "0.038 (inactive)"}, {"target": "NEBL isoform 2 (UniProt O76041)", "log2 fold change": "-0.039 (inactive)"}, {"target": "NAT1 (UniProt P18440)", "log2 fold change": "0.078 (inactive)"}, {"target": "NUMBL (UniProt Q9Y6R0)", "log2 fold change": "-0.278 (inactive)"}, {"target": "NDUFAF5 (UniProt Q5TEU4)", "log2 fold change": "0 (inactive)"}, {"target": "ORC3 isoform 2 (UniProt Q9UBD5)", "log2 fold change": "0.027 (inactive)"}, {"target": "PAK1 (UniProt Q13153)", "log2 fold change": "-0.054 (inactive)"}, {"target": "OLA1 (UniProt Q9NTK5)", "log2 fold change": "0.026 (inactive)"}, {"target": "OARD1 (UniProt Q9Y530)", "log2 fold change": "0.002 (inactive)"}, {"target": "NIPBL (UniProt Q6KC79)", "log2 fold change": "0.004 (inactive)"}, {"target": "MTA1 (UniProt Q13330)", "log2 fold change": "0.036 (inactive)"}, {"target": "MYH11 isoform 2 (UniProt P35749)", "log2 fold change": "0.002 (inactive)"}, {"target": "PANK2 (UniProt Q9BZ23)", "log2 fold change": "0.027 (inactive)"}, {"target": "NPTN (UniProt Q9Y639)", "log2 fold change": "-0.016 (inactive)"}, {"target": "NEBL (UniProt O76041)", "log2 fold change": "0.085 (inactive)"}, {"target": "NT5DC2 isoform 2 (UniProt Q9H857)", "log2 fold change": "0.117 (inactive)"}, {"target": "NFATC1 (UniProt O95644)", "log2 fold change": "0 (inactive)"}, {"target": "NUP93 (UniProt Q8N1F7)", "log2 fold change": "0.028 (inactive)"}, {"target": "MTCH2 (UniProt Q9Y6C9)", "log2 fold change": "0.022 (inactive)"}, {"target": "MTA2 (UniProt O94776)", "log2 fold change": "0.042 (inactive)"}, {"target": "NONO (UniProt Q15233)", "log2 fold change": "-0.015 (inactive)"}, {"target": "NCAPG2 (UniProt Q86XI2)", "log2 fold change": "0.027 (inactive)"}, {"target": "NF1 (UniProt P21359)", "log2 fold change": "-0.029 (inactive)"}, {"target": "NIPSNAP3A (UniProt Q9UFN0)", "log2 fold change": "0.021 (inactive)"}, {"target": "PAN2 isoform 2 (UniProt Q504Q3)", "log2 fold change": "0.018 (inactive)"}, {"target": "NUP205 (UniProt Q92621)", "log2 fold change": "0.022 (inactive)"}, {"target": "NBN (UniProt O60934)", "log2 fold change": "0.001 (inactive)"}, {"target": "NCAPD2 (UniProt Q15021)", "log2 fold change": "0.021 (inactive)"}, {"target": "NEK9 (UniProt Q8TD19)", "log2 fold change": "-0.016 (inactive)"}, {"target": "NMRAL1 (UniProt Q9HBL8)", "log2 fold change": "-0.034 (inactive)"}, {"target": "OSBP2 (UniProt Q969R2)", "log2 fold change": "0.104 (inactive)"}, {"target": "NLRP2 (UniProt Q9NX02)", "log2 fold change": "-0.017 (inactive)"}, {"target": "NUF2 (UniProt Q9BZD4)", "log2 fold change": "0.03 (inactive)"}, {"target": "NR3C1 isoform 3 (UniProt P04150)", "log2 fold change": "-0.016 (inactive)"}]}]}
